# Several values for one entry are separate records, joined by “and”; a condition that tells them apart may be missing. Equal entries are not always repeated. Records with an inconclusive call do not appear. Where a structure was tested more than once in an assay, its records may differ in their call. Activity calls are given as the source filed them. The calls were made as follows: active = hit-call score of the fitted dose curve at least 0.9, where 1 is the maximum; inconclusive = response in the unintended direction; inactive = score below 0.9.
# Assay: CCTE_Shafer_MEA_dev_active_electrodes_number: CCTE's Neural Network Formation Assay for Number of Active Electrodes, Shafer Lab (AID 2284040);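 as to AC50: potency for loss of active electrodes versus DMSO so lower counts are hits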
# Procedure: CCTE_Shafer_MEA_dev assay is conducted using Axion Biosystems 48 well microelectrode array (MEA) plates and Maestro recording system. Each well of the MEA plate contains a grid of 16 microelectrodes embedded in the culture surface. Electrically active cells, such as neurons, can be cultured over the electrodes, and electrical activity in these cells can be recorded extracellularly. The spontaneous firing of neurons is captured from each electrode on a microsecond timescale providing both temporally and spatially precise data. […] The CCTE_Shafer_MEA_dev assay uses primary cultures of rat cortical neurons. Recordings are made on days post-plating 5, 7, 9 and 12. As these cultures mature over time, neural networks develop functional activity and form cohesive networks in which electrical activity can be highly coordinated. CCTE_Shafer_MEA_dev_active_electrodes_number is 1 of 19 assay components of the CCTE_Shafer_MEA_dev assay. It measures the number of electrodes in a well with a mean firing rate of at least 5 spikes (action potential firings) per minute during a recording in a microelectrode array (MEA) using Axion Biosystems Maestro 768 channel amplifier with the AxIS adaptive spike detector. To collapse across multiple recordings made on days post-plating 5, 7, 9 and 12, the trapezoidal area-under-the-curve of the component is calculated.Data from the assay component CCTE_Shafer_MEA_dev_active_electrodes_number was analyzed into 1 assay endpoint. This assay endpoint, CCTE_Shafer_MEA_dev_active_electrodes_number, was analyzed in the negative analysis fitting direction relative to DMSO as the negative control and baseline of activity. Using a type of functional reporter, gain or loss-of-signal activity can be used to understand electrical activity.
# On the day prior to culture, each well was coated thoroughly with 150 uL of 0.05% polyethyleneimine (PEI, Sigma Cat P3143) in 50 mM HEPES (Sigma Cat H7523) at a pH of 8. The plate was incubated at 37C for one hour. PEI was rinsed out with 500 uL of sterile water three times. Plates were stored at 4C until the day of culture. This culture was plated at a seeding density of 1.5 x 10^5 cells/well on a 48-well MEA plate, prepared as described above. Cells were administered via a 25 uL media/laminin ([…]; Sigma Cat L2020-1MG) drop directly onto the microelectrode array, as adding the cells with the laminin results in better attachment than pre-coating with laminin. After 2 hours, an additional 475 uL of cortical media was added and the cells returned to the incubator. Exposure starts at day 0 of plating and is continued over twelve days of network development until the experiment is terminated. Cells are fed with fresh medium on DIV 5 and 9, following the recordings on those days. The entire volume of media in the well is exchanged and any vehicle or compound treatment is renewed. Complete details are found in OP-NHEERL/ISTD/SBB/TJS/2015-03-r0 (available on request, email shafer.tim@epa.gov). Measurement of the electrical activity is non-invasive, and recordings can be made from the same plate over multiple different days of the culture. In cortical neurons, this allows for the measurement of extracellular action potentials over the period during which networks form in the MEA plate.
SMILES,outcome,AC50
O=C(O)c1ccccc1,inactive,–
S=C([S-])NCCNC(=S)[S-].[Mn+2],inactive,–
S=C(S)NCCNC(=S)S.[Mn+2].[S-]C([S-])=NCCN=C([S-])[S-].[Zn+2],inactive,7.52 µM (active)
OB(O)O,inactive,–
CC1(C)C(C=C(Cl)Cl)C1C(=O)OCc1cccc(Oc2ccccc2)c1 (stereo unspecified),–,24.7 µM (active) and 10.1 µM (active)
COCCO,inactive,–
Cc1nn(C)c(Oc2ccccc2)c1C=NOCc1ccc(C(=O)OC(C)(C)C)cc1,–,0.00264 µM (active)
CC(C)(c1ccc(O)cc1)c1ccc(O)cc1,inactive,15 µM (active)
C#CCOC(=O)[C@@H](C)Oc1ccc(Oc2ncc(Cl)cc2F)cc1,inactive,–
CCN(CC)C(=O)c1cccc(C)c1,–,19.5 µM (active)
CCCCC(CC)CN1C(=O)C2C3C=CC(C3)C2C1=O (stereo unspecified),–,4.74 µM (active)
CCCCOCCOCCOCc1cc2c(cc1CCC)OCO2,inactive,–
Oc1ccc(C(c2ccc(O)cc2)C(Cl)(Cl)Cl)cc1,–,4.06 µM (active)
CCCN(CCC)C(=O)SCC,inactive,–
